Several values for one entry are separate records, joined by “and”; a condition that tells them apart may be missing. Equal values may be shown once. Records with an inconclusive call do not appear. Where a structure was tested more than once in an assay, its records may differ in their call. Activity calls are given as the source filed them. Unless noted, the call rests on the fitted dose curve; in most records, active means well fitted curve in the direction sought with a large enough effect in the repeat runs; inconclusive means weak or mixed curves; inactive means no such curve, though single readings can be large; an effect the other way counts as inactive or inconclusive.
Assays:
[1] = qHTS assay for identifying genotoxic compounds that show differential cytotoxicity against isogenic chicken DT40 cell lines with known DNA damage response pathways - wild type cell line (AID 743012); further: nearly all actives have a fitted effect of over 60% in size; further: potency means the concentration at half of the fitted maximal effect
Method in brief: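 300 wt DT40 cells/well; cpd (DMSO) pintool-transferred after ~0.5 h at 37 C/5% CO2; 40 h incubation; CellTiter-Glo added, 30 min RT; luminescence read.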

[2] = qHTS assay for identifying genotoxic compounds that show differential cytotoxicity against isogenic chicken DT40 cell lines with known DNA damage response pathways - Rad54/Ku70 mutant cell line (AID 743015); further: nearly all actives have a fitted effect of over 60% in size; further: potency means the concentration at half of the fitted maximal effect
[3] = qHTS assay to identify small molecule antagonists of the androgen receptor (AR) signaling pathway - cell viability counter screen (AID 743033; further: nearly all actives have a fitted effect of over 45% in size; further: potency means the concentration at half of the fitted maximal effect)
[4] = qHTS assay to identify small molecule antagonists of the androgen receptor (AR) signaling pathway using the MDA cell line - cell viability counter screen (AID 743041; further: nearly all actives have a fitted effect of over 45% in size)
Method in brief: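 Compound exposure lasted 16 h at 37C in MDA-kb2 AR-luc cells stimulated with R1881. Protease-based CellTiter-Fluor reagent was applied for the final 30 min and fluorescence measured.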

[5] = qHTS assay to identify small molecule antagonists of the thyroid receptor (TR) signaling pathway - cell viability counter screen (AID 743064); further: nearly all actives have a fitted effect of over 50% in size; further: potency means the concentration at half of the fitted maximal effect
Method in brief: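 Fluorescence from CellTiter-Fluor, added after 23.5 h exposure at 37 °C, reported viability of GH3.TRE-Luc cells co-treated with compound and 1 nM T3. Measured in the same wells as the luciferase TR readout.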

[6] = qHTS assay for identifying genotoxic compounds that show differential cytotoxicity against isogenic chicken DT40 cell lines with known DNA damage response pathways - Rev3 mutant cell line (AID 743014); further: nearly all actives have a fitted effect of over 55% in size; further: potency means the concentration at half of the fitted maximal effect
[7] = target: Androgen receptor (Homo sapiens) (UniProt P10275); experiment: qHTS assay to identify small molecule agonists of the androgen receptor (AR) signaling pathway (AID 743036; active means well fitted activation curve with a large enough effect in the signal ratio in the repeat runs, with a control signal flat, not every such curve was filed as active; the % refers to the signal ratio)
Sequence of Androgen receptor (Homo sapiens) (P10275 whole entry, looked up): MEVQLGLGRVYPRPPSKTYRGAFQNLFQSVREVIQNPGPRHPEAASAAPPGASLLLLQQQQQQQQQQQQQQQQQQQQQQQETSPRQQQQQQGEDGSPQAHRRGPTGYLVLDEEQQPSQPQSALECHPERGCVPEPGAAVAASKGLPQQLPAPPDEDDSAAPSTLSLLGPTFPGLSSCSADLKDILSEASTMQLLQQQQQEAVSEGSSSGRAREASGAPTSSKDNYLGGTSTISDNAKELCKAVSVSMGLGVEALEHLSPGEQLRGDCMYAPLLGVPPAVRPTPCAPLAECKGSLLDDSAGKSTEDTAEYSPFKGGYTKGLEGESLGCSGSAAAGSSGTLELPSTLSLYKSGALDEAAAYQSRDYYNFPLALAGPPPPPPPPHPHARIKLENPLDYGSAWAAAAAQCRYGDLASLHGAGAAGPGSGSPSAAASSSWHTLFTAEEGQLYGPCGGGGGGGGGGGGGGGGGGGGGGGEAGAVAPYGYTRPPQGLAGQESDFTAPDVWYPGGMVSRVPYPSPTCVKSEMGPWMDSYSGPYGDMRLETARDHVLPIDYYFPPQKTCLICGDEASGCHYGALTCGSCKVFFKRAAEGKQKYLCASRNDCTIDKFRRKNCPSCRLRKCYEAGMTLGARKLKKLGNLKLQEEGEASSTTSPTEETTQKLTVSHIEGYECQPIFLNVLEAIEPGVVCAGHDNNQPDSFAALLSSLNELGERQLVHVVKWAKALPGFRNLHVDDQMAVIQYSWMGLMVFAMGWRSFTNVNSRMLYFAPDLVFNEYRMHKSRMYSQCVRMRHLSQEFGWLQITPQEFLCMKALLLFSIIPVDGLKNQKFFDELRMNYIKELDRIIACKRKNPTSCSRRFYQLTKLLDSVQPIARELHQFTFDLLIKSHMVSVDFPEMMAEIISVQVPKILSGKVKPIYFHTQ
Method in brief: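 Fluorescence from a beta-lactamase FRET substrate served as read-out in AR-UAS-bla GripTite HEK293 cells. Cells were treated with DMSO-dissolved compounds for 16 h at 37C, then with LiveBLAzer B/G substrate for 2 h at room temperature.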

[8] = target: Androgen receptor (Homo sapiens) (UniProt P10275); experiment: qHTS assay to identify small molecule agonists of the androgen receptor (AR) signaling pathway using the MDA cell line (AID 743040; further: nearly all actives have a fitted effect of over 20% in size)
Method in brief: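 Testing was done with the MDA-kb2 AR-luc line, a human breast carcinoma stably transfected with MMTV-luciferase containing AR and GR response elements. Cells were exposed 16 h at 37C before ONE-Glo luminescence detection.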

[9] = target: Androgen receptor (Homo sapiens) (UniProt P10275); experiment: qHTS assay to identify small molecule antagonists of the androgen receptor (AR) signaling pathway using the MDA cell line (AID 743042; further: nearly all actives have a fitted effect of over 55% in size)
Method in brief: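 MDA-kb2 breast carcinoma cells carrying MMTV-luciferase (AR/GR responsive) were co-treated with compounds and the agonist R1881 for 16 h at 37C. Inhibition read as ONE-Glo luminescence; CellTiter-Fluor fluorescence measured in parallel for cytotoxicity.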

Measured: Potency

C=CCN1CC[C@]23CCCC[C@H]2[C@H]1Cc1ccc(O)cc13
inactive: [2] | [3]
active: [1] 21.1 µM

C=CCc1cc(OC)c2c(c1)OCO2
inactive: [1] | [2] | [3] | [4] | [5]

CN1COCN(Cc2cnc(Cl)s2)/C1=N\[N+](=O)[O-]
inactive: [1] | [2] | [3] | [4] | [5]

c1cncc([C@@H]2CCCCN2)c1
inactive: [1] | [2] | [3] | [4] | [5]

Oc1ccc(Cc2ccc(O)cc2)cc1
inactive: [1] | [2] | [3] | [5]

N#CN
inactive: [1] | [6] | [2] | [3] | [5]

CC(C)(C)C(=O)Cl
inactive: [1] | [6] | [2] | [3] | [4] | [5]

C=C1C[C@@H]2[C@H](CC[C@]3(C)C(=O)CC[C@@H]23)[C@@]2(C)C=CC(=O)C=C12
active: [1] 7.5 µM | [6] 11.9 µM | [2] 13.3 µM
inactive: [4] | [5]

CN(CCO)CCO
inactive: [1] | [2] | [3] | [5]

C[C@@H](N)[C@@H](O)c1ccccc1
inactive: [3] | [4] | [5]

CS(=O)(=O)c1ccc(C(=O)C2C(=O)CCCC2=O)c(Cl)c1COCC(F)(F)F
inactive: [1] | [2] | [3] | [5]

C[C@]12C=CC(=O)C=C1CC[C@@H]1[C@@H]2CC[C@@]2(C)[C@H]1CC[C@]2(C)O
inactive: [3] | [5]
active: [1] 23.7 µM | [2] 29.8 µM

CCCC[N+](=O)[O-]
inactive: [1] | [2] | [3] | [4] | [5]

CCN(CC)C1CCCCC1
inactive: [6] | [3] | [7] | [8] | [4] | [9] | [5]

CC[C@@H](CO)NC(=O)[C@@H]1C=C2c3cccc4[nH]cc(c34)C[C@H]2N(C)C1
inactive: [1] | [6] | [2] | [7] | [8] | [4] | [5]

ClC1=C(Cl)C2(Cl)C(CBr)CC1(Cl)C2(Cl)Cl (stereo not given)
inactive: [3] | [4]
active: [2] 30.6 µM | [5] 26.6 µM and 48.6 µM

CC(C)(C)c1cc(O)ccc1O
active: [1] 4.22 µM and 7.7 µM | [2] 6.68 µM and 48.6 µM and 12.2 µM | [5] 8.41 µM and 68.6 µM and 48.6 µM
inactive and 26.8 µM (active): [3]

[P]#[In]
inactive: [1] | [2] | [3] | [4] | [5]
